The text below walks through data of PubChem BioAssay (NCI).

The panel holds about 83,000 compounds, 20% with a hit somewhere; the sample as a whole holds those more often.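 Percent growth is the endpoint: 0 to 100 indicates growth inhibition (40 means 60% inhibition), 0 means no net growth, and negative values indicate cell death.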 Unmarked numbers belong to inactive results. Active and inactive are the calls of the source. How the source made its calls: active means growth percent below 10; inactive means the rest.

Some test systems named below: NCI-H23 lung; NCI-H226 lung; NCI-H322M lung; HOP-62 NSCLC; NCI-H460 lung; HOP-92 NSCLC; NCI-H522 lung; A549/ATCC NSCLC; 786-0 renal; COLO 205 colon; DU-145 prostate; K-562 leukemia; MALME-3M melanoma; MDA-MB-231 breast; RXF 393 renal; SF-268 CNS; SF-295 CNS; SF-539 CNS; UACC-257 melanoma; M14 melanoma.
Common to all, as to assay: NCI-60 one-dose screen, 48 h (100 = growth as untreated, 0 = no growth, -100 = all killed)
Holding throughout (details): 10 µM unless noted

In the case of `COc1ccc(/C=C/C(=O)/C=C(/C=C/c2ccc(OC)c(OC)c2)OB(F)F)cc1OC`, the growth in the experiment with NCI-H23 lung was 52.3%; in the experiment on NCI-H226 lung, 57.1%; with NCI-H322M lung it was 103%; in the experiment on HOP-62 NSCLC, 83.5%; in the experiment with NCI-H460 lung, 21.8%; in the experiment on HOP-92 NSCLC, 56.8%. Further, the growth in the experiment on NCI-H522 lung was -32.4% (active); with A549/ATCC NSCLC, 60.8%; with 786-0 renal it was 12.5%; in the experiment on COLO 205 colon, -23.2% (active); with DU-145 prostate, 35.1%; in the experiment with K-562 leukemia, 17.4%. Besides, the growth in the experiment on MALME-3M melanoma is 25.4%; in the experiment with MDA-MB-231 breast, 21%; in the experiment with RXF 393 renal it was -10.8% (active); in the experiment with SF-268 CNS, 34.9%; in the experiment with SF-295 CNS, 69.4%; with SF-539 CNS, 28.8%. Besides, the growth is 59.1% in the experiment on UACC-257 melanoma and 11.1% in the experiment with M14 melanoma.

On to `COC(=O)c1cc2c3c(cc(O)c2[nH]1)N(C(=O)C1Cc2cc(OC)c(OC)c(OC)c2N1)CC3CCl` (stereo not given), for which the growth in the experiment on NCI-H23 lung was -48.7% (active); in the experiment with NCI-H226 lung, -35.1% (active); in the experiment with NCI-H322M lung it was -16.2% (active); with HOP-62 NSCLC it was -54.7% (active); in the experiment on NCI-H460 lung it was -17.9% (active); with HOP-92 NSCLC, -35.9% (active). Moreover, the growth in the experiment on NCI-H522 lung is -60.6% (active); with A549/ATCC NSCLC it was -21% (active); with 786-0 renal, -47.6% (active); with COLO 205 colon, -70.4% (active); with DU-145 prostate, -99.1% (active); with K-562 leukemia, 1.56% (active). Besides, the growth in the experiment on MALME-3M melanoma was -58.1% (active); with MDA-MB-231 breast, -41.3% (active); with RXF 393 renal it was -99.4% (active); in the experiment on SF-268 CNS, -5.75% (active); in the experiment with SF-295 CNS, -40.6% (active); in the experiment with SF-539 CNS it was -74.7% (active). For the same molecule, the growth in the experiment with UACC-257 melanoma was -72.3% (active); in the experiment on M14 melanoma, -25.1% (active).

On to `CC[C@]12C=CCN3CC[C@@]4(c5ccc(OC)cc5N(C)[C@H]4[C@@](O)(C(=O)OC)[C@@H]1OC(=O)CCC(=O)O[C@H]1CC[C@H]4[C@@H]5CC[C@H]6CC(=O)CC[C@]6(C)[C@H]5CC[C@]14C)[C@@H]32`, for which the growth with NCI-H23 lung is 38.5%; in the experiment with NCI-H226 lung, 35.4%; in the experiment with NCI-H322M lung, 68.3%; with HOP-62 NSCLC it was 32.7%; in the experiment with NCI-H460 lung it was 13.8%; in the experiment with HOP-92 NSCLC, -2.92% (active). Also, the growth is 2.12% (active) with NCI-H522 lung; 13.2% with A549/ATCC NSCLC; 30.8% in the experiment on 786-0 renal; -22.1% (active) in the experiment with COLO 205 colon; 43.7% in the experiment with DU-145 prostate; 8.73% (active) with K-562 leukemia. For the same molecule, the growth in the experiment on MALME-3M melanoma is 42.5%; in the experiment with MDA-MB-231 breast, 34.6%; in the experiment on RXF 393 renal, 25.9%; with SF-268 CNS, 46.2%; in the experiment with SF-295 CNS, 7.7% (active); with SF-539 CNS, 47.3%. In addition, the growth with UACC-257 melanoma was 26.9%; with M14 melanoma it was 26%.

For the molecule `C#C[C@@]1(O)[C@@H](CO)O[C@@H](n2cc(I)c3c(N)ncnc32)[C@@H]1O`, the growth with NCI-H23 lung was -14.5% (active); in the experiment on NCI-H226 lung, 52.2%; with NCI-H322M lung, 20%; in the experiment on HOP-62 NSCLC it was -3.39% (active); with NCI-H460 lung, -25.4% (active); in the experiment on HOP-92 NSCLC, -23.8% (active). For the same molecule, the growth is -49.6% (active) in the experiment with NCI-H522 lung; -56.5% (active) in the experiment on A549/ATCC NSCLC; -24.3% (active) in the experiment on 786-0 renal; -50.2% (active) with COLO 205 colon; 7.45% (active) with DU-145 prostate; 6.9% (active) with K-562 leukemia. Besides, the growth with MALME-3M melanoma is -5.65% (active); with MDA-MB-231 breast, 2.55% (active); in the experiment on RXF 393 renal, -27.7% (active); in the experiment with SF-268 CNS it was 28.5%; in the experiment on SF-295 CNS, 10.5%; with SF-539 CNS it was -40.5% (active). For the same molecule, the growth in the experiment with UACC-257 melanoma was 44.7%; in the experiment on M14 melanoma it was 22.4%.

Consider `C#Cc1ccccc1NC(=O)c1sc2nc3c(cc2c1N)CCCCC3`, for which the growth with NCI-H23 lung is 88%; in the experiment with NCI-H226 lung, 88.3%; with NCI-H322M lung it was 101%; in the experiment on HOP-62 NSCLC, 99.5%; with NCI-H460 lung it was 104%; in the experiment with HOP-92 NSCLC it was 93.2%. For the same molecule, the growth was 71.5% with NCI-H522 lung; 99.2% in the experiment with A549/ATCC NSCLC; 123% in the experiment with 786-0 renal; 105% in the experiment with COLO 205 colon; 104% in the experiment on DU-145 prostate; 90.5% with K-562 leukemia. For the same molecule, the growth with MALME-3M melanoma is 102%; in the experiment on MDA-MB-231 breast, 93.5%; in the experiment on RXF 393 renal it was 113%; in the experiment on SF-268 CNS, 104%; with SF-295 CNS, 113%; with SF-539 CNS, 101%. For the same molecule, the values for the growth in the experiment on UACC-257 melanoma and with M14 melanoma were 110% and 93.9%, respectively.

For the molecule `COc1ccc(C(=O)c2cc(OC)c(OC)c(OC)c2)cc1OC(=O)CCl`, the growth in the experiment on NCI-H23 lung was 24%; with NCI-H226 lung, 109%; with NCI-H322M lung, 44.5%; in the experiment with HOP-62 NSCLC it was 22%; in the experiment on NCI-H460 lung, 8.25% (active); in the experiment with HOP-92 NSCLC, 52.9%. The growth with NCI-H522 lung is -12.4% (active); with A549/ATCC NSCLC it was 23%; in the experiment with 786-0 renal it was 28.7%; in the experiment with COLO 205 colon, 16.4%; with DU-145 prostate it was 5.3% (active); in the experiment with K-562 leukemia, 13.3%. Further, the growth in the experiment on MALME-3M melanoma is 71%; in the experiment with MDA-MB-231 breast, 34.4%; in the experiment on RXF 393 renal, 56.6%; in the experiment with SF-268 CNS, 37.3%; with SF-295 CNS, 17.3%; in the experiment on SF-539 CNS, 1.91% (active). For the same molecule, the growth was 48.9% in the experiment on UACC-257 melanoma and 5.59% (active) in the experiment on M14 melanoma.

In the case of `O=C(C[n+]1cccc2cc(Cl)ccc21)c1ccc2c(c1)CCCC2`, the growth is 8.05% (active) in the experiment with NCI-H23 lung; 39% with NCI-H226 lung; 61.6% in the experiment with NCI-H322M lung; 36.2% in the experiment on HOP-62 NSCLC; 19.8% with NCI-H460 lung; 4.68% (active) with HOP-92 NSCLC. Moreover, the growth was -3.94% (active) in the experiment with NCI-H522 lung; 34.5% in the experiment on A549/ATCC NSCLC; 80.4% in the experiment with 786-0 renal; 2.8% (active) with COLO 205 colon; 10.5% in the experiment on DU-145 prostate; 10.6% in the experiment on K-562 leukemia. For the same molecule, the growth with MALME-3M melanoma was -30.9% (active); with MDA-MB-231 breast, 5.63% (active); with RXF 393 renal, 62%; in the experiment on SF-268 CNS, 27.6%; in the experiment on SF-295 CNS, 47.2%; with SF-539 CNS, -10.9% (active). Further, the growth with UACC-257 melanoma is 5.48% (active); in the experiment with M14 melanoma, 32.6%.

Consider `CCCS(=O)(=O)Nc1ccc(F)c(C(=O)c2c[nH]c3ncc(-c4ccc(OCCCC5CCCCN5)nc4)cc23)c1F` (stereo not given), for which the growth in the experiment on NCI-H23 lung was 80.7%; with NCI-H226 lung it was 69.9%; in the experiment on NCI-H322M lung it was 97.8%; in the experiment with HOP-62 NSCLC, 65.5%; in the experiment with NCI-H460 lung it was 79.9%; in the experiment with HOP-92 NSCLC it was 4.71% (active). For the same molecule, the growth is 59.5% in the experiment with NCI-H522 lung; 83.5% in the experiment on A549/ATCC NSCLC; 78.7% with 786-0 renal; 2.52% (active) with COLO 205 colon; 87.5% in the experiment on DU-145 prostate; 30.1% with K-562 leukemia. Also, the growth is -25.7% (active) in the experiment on MALME-3M melanoma; 14.9% in the experiment with MDA-MB-231 breast; 63.9% in the experiment with RXF 393 renal; 68.6% in the experiment with SF-268 CNS; 75.7% in the experiment on SF-295 CNS; 28.4% in the experiment with SF-539 CNS. The growth with UACC-257 melanoma was -17% (active); with M14 melanoma, -17.2% (active).
